In PubChem BioAssay AID1022 (Emory University Molecular Libraries Screening Center, 2008):
In all, about 220,000 compounds went through this assay and about 3,300 (1.5%) were called active. Shown is part of a subset that was picked to be rich in actives. Unmarked numbers belong to inactive results.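 Rule for the calls: active = compounds that cut the protein-peptide binding signal by more than 50% relative to plate controls in a single-dose test; inactive = the rest.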

What follows are compounds tested against Induced myeloid leukemia cell differentiation protein Mcl-1 (Homo sapiens) (UniProt Q07820) (assay: Mcl-1/Noxa binding inhibitors, primary screen, biochemical, TR-FRET, 1536-well (AID 1022;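 note: His-tagged Mcl-1 with rhodamine Noxa BH3 peptide and terbium anti-His antibody; 0% = Mcl-1 plus Noxa peptide wells and 100% = peptide-only wells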)). Details: TR-FRET Mcl-1/Noxa peptide binding, 2 h; at 21.7 µM; stronger effect = higher value.
Induced myeloid leukemia cell differentiation protein Mcl-1 (Homo sapiens), sequence (Q07820 whole entry, looked up): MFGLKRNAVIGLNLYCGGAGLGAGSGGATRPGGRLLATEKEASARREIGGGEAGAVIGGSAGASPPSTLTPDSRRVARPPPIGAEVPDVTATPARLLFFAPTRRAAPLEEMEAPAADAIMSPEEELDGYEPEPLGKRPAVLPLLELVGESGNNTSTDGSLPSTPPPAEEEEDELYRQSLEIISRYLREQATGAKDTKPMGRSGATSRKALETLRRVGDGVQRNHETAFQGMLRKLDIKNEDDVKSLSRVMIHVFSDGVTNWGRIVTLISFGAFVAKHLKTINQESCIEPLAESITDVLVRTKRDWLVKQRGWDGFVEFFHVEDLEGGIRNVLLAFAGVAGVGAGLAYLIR

| SMILES | inhibition |
| --- | --- |
| Cc1ccc(-n2c(O)c(C=NCC3CCCO3)c(=O)[nH]c2=O)c(C)c1 (stereo not given) | -16.8% |
| CCOc1cccc(=NC2CCCCC2)c2c(C)[nH]c(C)c12 | 23.3% |
| c1cc2c(cc1[C@H]1OC[C@H]3[C@@H]1CO[C@@H]3c1ccc3c(c1)OCO3)OCO2 | 1.72% |
| Cc1cc(/C=C2/C(=O)NC(=O)N(Cc3ccco3)C2=O)c(C)n1-c1ccc(C(=O)O)cc1 | 27.4% |
| Cc1c(C(=O)O)cccc1-n1c(C)cc(/C=C2\C(=O)NC(=O)N(c3ccc4c(c3)OCO4)C2=O)c1C | 14.7% |
| CCCCC(=O)N/N=C/c1c(O)n(-c2ccccc2)c(=O)[nH]c1=O | -147% |
| COc1cccc(CN2CCCC(C(=O)c3ccccc3SC)C2)c1O (stereo not given) | 16.2% |
| O=C(O)CCn1cc(C=C2C(=O)NC(=S)NC2=O)c(-c2cccc(Br)c2)n1 | 93.9% (active) |
| CCCCCCCCCCCCn1ccc(=N)cc1 | 2.41% |
| O=C1NC(=O)N(Cc2ccco2)C(=O)/C1=C\c1ccc(-c2ccc(F)cc2)o1 | 69.5% (active) |
| COc1cccc(N2C(=O)NC(=O)/C(=C\c3ccc([N+](=O)[O-])s3)C2=O)c1 | 59.7% (active) |
| CN(C)CC1CCCCC1=O (stereo not given) | 21.8% |
| O=C1NC(=O)N(c2ccccc2)C(=O)/C1=C/c1ccc([N+](=O)[O-])s1 | 45.5% |
| Cc1cccc(N2C(=O)NC(=O)/C(=C\c3cnn(-c4ccccc4)c3)C2=O)c1 | 29.4% |
| O=C1NC(=O)N(Cc2ccco2)C(=O)/C1=C\c1cccn1CCOc1ccccc1 | 3.37% |
| CSc1ccc(C(=O)C2CCCN(Cc3ccn[nH]3)C2)cc1 (stereo not given) | 16.2% |
| O=c1[nH]c(=O)n(CCc2ccccc2)c(O)c1/C=N/N1CCOCC1 | 6.09% |
| O=C1NC(=O)N(c2ccc(F)cc2)C(=O)/C1=C/c1ccc2c(c1)CCCN2Cc1ccccc1 | 67.7% (active) |
| O=C1NC(=O)N(CCc2ccc(F)cc2)C(=O)/C1=C/C=C/c1ccccc1 | 6.31% |
| CNC(=O)O/N=C(\N)Cc1csc2ccccc12 | -19.1% |
